In the library only some 1.7% were active in any assay of this set; here they are far more common.
TLR9-MyD88 inh = inhibitors of TLR9-MyD88 association in cells, primary screen, cell-based, CHO, BLA complementation, fluorescence; inhibition, % at 4.98 µM; 0.21% of 340,000 active; CCF4 FRET ratio;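 active means inhibition above the mean over all tested compounds plus 3 SD, cut at about 21% in these data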;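 further: 0% = DMSO only wells and 100% = clavulanate BLA inhibitor control wells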
Myeloid diff MLP = induction of myeloid progenitor differentiation, primary screen, cell-based, flow cytometry, MLPCN library; ER-HoxA9 myeloid progenitors, lysozyme-GFP differentiation; calls only at 10 µM; 1% of 360,000 active;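 active means normalized GFP-positive differentiation at or above the plate's own cutoff, the solvent-only control mean plus 3 SD; inconclusive means no clear call, values can overlap the other calls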;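 further: cells exposed to compound for four days before flow analysis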
TLR4 MyD88 comp = inhibitors of TLR4-MyD88 association in cells, primary screen, cell-based, HeLa CL3-4, BLA complementation, FRET ratio. HeLa CL3-4 TLR4/MyD88 BLA complementation. 0.18% of 200,000 active. inhibition, % at 8.4 µM. Toll-like receptor 4 (Homo sapiens) + Myeloid differentiation primary response protein …; in the data active means inhibition above about 25%;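 further: 0% = vehicle and 100% = reference inhibitor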
NOD2-RIPK2 inh = NOD2-RIPK2 binding disruptors in cells, primary screen, fluorescence, CHO cells, BLA complementation; Receptor-interacting serine/threonine-protein kinase 2 (Homo sapiens), O43353; AID 624267, 2012; 0.38% of 360,000 active; CCF4 ratio; inhibition, % at 4.98 µM; in the data active means inhibition above about 21%;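 further: 0% = vehicle only and 100% = reference blocker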
ABCB6 inh MLPCN = ABCB6 transporter inhibitors, primary screen, K562-ABCB6 cells, flow cytometry, MLPCN library. ATP-binding cassette sub-family B member 6 (Homo sapiens), Q9NP58. K562-ABCB6 porphyrin accumulation, 1 h; hits give low values. fluorescence ratio to DMSO, % at 10 µM. 0.19% of 360,000 active. AID 602162, 2011;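 active means fluorescence ratio to DMSO below 75%, the collection mean minus 3 SD; inconclusive means too few cells collected in the well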;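 further: signal is porphyrin accumulated inside mitochondria; 100% equals median channel fluorescence of DMSO control wells; lower ratio means ABCB6 inhibition with less porphyrin fluorescence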
Target sequence (Q9NP58 whole entry, looked up): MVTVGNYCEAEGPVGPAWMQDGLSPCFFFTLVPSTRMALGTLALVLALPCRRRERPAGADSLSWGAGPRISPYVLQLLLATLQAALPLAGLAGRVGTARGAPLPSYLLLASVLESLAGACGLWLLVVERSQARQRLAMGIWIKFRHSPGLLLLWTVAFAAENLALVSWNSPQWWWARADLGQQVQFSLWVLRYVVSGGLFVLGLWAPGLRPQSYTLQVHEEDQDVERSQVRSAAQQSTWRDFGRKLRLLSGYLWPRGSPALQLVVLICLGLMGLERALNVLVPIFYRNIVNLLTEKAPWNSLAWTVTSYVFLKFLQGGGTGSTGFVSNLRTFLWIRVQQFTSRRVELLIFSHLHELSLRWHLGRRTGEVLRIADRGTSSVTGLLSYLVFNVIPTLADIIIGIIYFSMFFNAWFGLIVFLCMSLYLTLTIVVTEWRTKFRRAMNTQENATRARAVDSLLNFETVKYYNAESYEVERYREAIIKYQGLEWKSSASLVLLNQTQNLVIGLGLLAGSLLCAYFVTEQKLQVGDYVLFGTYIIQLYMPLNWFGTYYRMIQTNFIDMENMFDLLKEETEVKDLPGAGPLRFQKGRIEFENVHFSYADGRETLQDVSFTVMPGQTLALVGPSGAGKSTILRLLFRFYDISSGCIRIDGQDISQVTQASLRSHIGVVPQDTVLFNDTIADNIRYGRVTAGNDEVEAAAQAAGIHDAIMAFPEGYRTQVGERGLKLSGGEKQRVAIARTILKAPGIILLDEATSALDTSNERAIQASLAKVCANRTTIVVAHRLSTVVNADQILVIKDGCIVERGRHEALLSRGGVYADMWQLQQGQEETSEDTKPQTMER
TLR4-MyD88 conf = TLR4-MyD88 association inhibitors, retest, confirmation, cell-based, HeLa CL3-4, BLA complementation, FRET ratio | shares compounds with TLR4 MyD88 comp | CCF4 FRET ratio | AID 941, 2007 | 50% of 350 active | inhibition, % at 8.4 µM;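 active means mean inhibition across three repeat runs above about 25% carried over from the earlier screen, limit read from the data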;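 further: plate controls were DMSO only for no effect and clavulanic acid blocking BLA at full dose for full effect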
BLA inhibitor ct = inhibits beta-lactamase activity, counter-screen to TLR4-MyD88 binding inhibitors; shares compounds with TLR4 MyD88 comp; 63% of 350 active; HeLa BLA reporter, CCF4 FRET ratio; inhibition, % at 8.4 µM; AID 1237;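 active means mean inhibition over three repeats above about 26% taken from the earlier screen, limit read from the data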;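 further: HeLa cells stably expressing beta-lactamase reporter as counterscreen for TLR4-MyD88 inhibitors; 0% = DMSO and 100% = clavulanic acid full inhibition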
* marks the source's active call; other numbers are inactive results; i = inactive; u = inconclusive; x = no result given; + = active, no number.

SMILES	TLR9-MyD88 inh	Myeloid diff MLP	TLR4 MyD88 comp	NOD2-RIPK2 inh	ABCB6 inh MLPCN	others
CCCCn1c(O)c(C(C)=NCc2cc(OC)cc(OC)c2)c(=O)[nH]c1=O	-4	+	3	-1	96
COc1ccccc1-c1cc(NC(C)=O)c2ncc(-c3ccccc3)n2c1	x	i	x	-2	94
CC(C)c1ccc(-n2c(O)c(C=NCCN3CCNCC3)c(=O)[nH]c2=S)cc1	0	+	x	-13	111
C[C@]12CCC3C(CC[C@H]4C[C@@H](O)CC[C@]34C)C1C[C@@H](O)[C@]2(C)O (stereo partly drawn)	6	i	x	-4	97
Cc1ccc(/C=C2\C(=O)NC(=S)N(c3ccc(F)cc3)C2=O)s1	-12	i	26*	0	107	TLR4-MyD88 conf=19;BLA inhibitor ct=-16
COC(=O)C1=C(c2cc3ccccc3s2)C[C@@H]2CC[C@H]1N2C(=O)N1CCCC1	-2	i	x	-6	100
CC(CC(C)(C)N1CC1)=NO	-13	i	x	-1	98
C[C@H]1CN([C@@H](C)CO)C(=O)CCCn2nncc2CO[C@H]1CN(C)C(=O)Oc1ccc2ccccc2c1	-7	i	x	-5	101
COC(=O)C1=C(c2ccc(OCc3ccccc3)cc2)C[C@@H]2CC[C@H]1N2C(=O)NCCc1ccc(F)cc1	8	i	x	-11	100
COC(=O)C1C2c3ccccc3C(c3ccccc32)C1(C)C(=O)OC (stereo not drawn)	-8	i	x	-6	94
CCn1c(O)c(C=Nc2ccc(N3CCOCC3)cc2)c(=O)n(CC)c1=S	16	i	44*	10	162	TLR4-MyD88 conf=50*;BLA inhibitor ct=69*
COc1cc2c(c(OC)c1OC)-c1ccc(OC)c(=O)cc1C(N)CC2 (stereo not drawn)	-12	x	x	8	102
O=S(=O)(c1cccc2ccccc12)N1Cc2ccccc2-n2nncc2C1	6	i	x	-9	102
CC(C)CCn1c(N)c(C(=O)OCC2CCCO2)c2nc3ccccc3nc21 (stereo not drawn)	1	+	-1	10	107
CC[n+]1c(-c2ccccc2)c2cc(N)ccc2c2ccc(N)cc21	12	+	x	3	i
CC(C)OCCCNC(=O)c1c(N)n(CC2CCCO2)c2nc3ccccc3nc12 (stereo not drawn)	-1	+	-6	-3	103
COc1cc(/C=C/C(=O)c2c(O)n(CCc3ccccc3)c(=O)[nH]c2=O)ccc1O	8	+	10	2	103
CCOC(=O)c1ccc2[nH]c(-c3ccc(S(=O)(=O)F)cc3)cc(=O)c2c1	3	+	x	0	102
CC(=O)OC[C@]12CCC(C)=C[C@H]1O[C@@H]1[C@H](O)[C@@H](OC(C)=O)[C@@]2(C)[C@]12CO2	3	+	x	20	101
Cc1cc2c(cc1C)NP(=S)(c1ccccc1)N2	-3	i	x	-5	97
COc1ccc(CN2C(=O)C(CC(=O)NCc3ccco3)CC(C(=O)N(C)C)=C2C)cc1 (stereo not drawn)	3	i	x	9	98
O=C(NCC1=C(c2cccc3ccccc23)C[C@@H]2CC[C@H]1N2Cc1ccco1)c1cccs1	8	i	x	-6	97
CCOP(=O)(OCC)C(c1ccccc1)N(C)C=O (stereo not drawn)	-5	i	-6	58*	104
C#C[C@]1(O)[C@H](O)CC2C3CC[C@H]4C[C@@H](O)CC[C@]4(C)C3CC[C@@]21C (stereo partly drawn)	x	+	x	-5	98
COc1cc2c(c(OC)c1OC)-c1ccc(SC)c(=O)cc1C(N)CC2 (stereo not drawn)	2	x	x	-1	98
SMILES	TLR9-MyD88 inh	Myeloid diff MLP	TLR4 MyD88 comp	NOD2-RIPK2 inh	ABCB6 inh MLPCN	others
CCOC(=O)[C@@]1(C#N)[C@@H]2C=CC(C(N)=O)=CN2[C@@H](C(N)=O)[C@@H]1c1cccc(Cl)c1	1	+	1	9	104
CCCCn1c(N)c(C(=O)OCC2CCCO2)c2nc3ccccc3nc21 (stereo not drawn)	-7	i	-9	3	98
CCCCn1c(=O)c(C(=O)Nc2cnccn2)c(O)c2ccccc21	4	+	-10	-6	95
CCCCCn1c(=O)c(C(=O)Nc2ncccc2C)c(O)c2ccccc21	-23	u	x	-3	105
Cc1[nH]c2ccccc2c1CN1CCCCC1	-2	i	x	-13	91
COC(=O)[C@@H]1N=C(c2ccc(OC)cc2)O[C@]12C(=O)N(Cc1ccc(OC)cc1)c1ccccc12	x	i	x	3	104
CN(C)c1ccc(NC(=O)CN2C(=O)CN=C(c3ccccc3)c3ccccc32)cc1	8	+	-16	-4	101
Cc1ccc2nsnc2c1-n1c(C)nc2ccccc2c1=O	0	+	-9	-2	104
O=C(Nc1cccc(Br)c1)c1c(O)c2c(n(Cc3ccccc3)c1=O)CCCC2	x	+	x	-1	140
COc1ccc(-n2c(/C=C/c3ccc(O)c(OC)c3)nc3ccccc3c2=O)cc1	19	+	x	19	108
COc1ccc(C(=O)N/N=C/C23CC[C@@H](O)CC2(O)CC[C@@H]2[C@@H]3CCC3(C)C(C4=CC(=O)OC4)CCC23O)cc1 (stereo partly drawn)	4	+	x	-8	121
CCN(CC)c1ccc(/C=C2\C(=O)NC(=S)N(C)C2=O)o1	1	+	x	-10	122
C[C@@H]1CN([C@H](C)CO)C(=O)CCCn2nncc2CO[C@@H]1CN(C)C(=O)Oc1ccc2ccccc2c1	3	i	x	-3	103
CCN(CC)c1ccc(/C=C2\C(=O)NC(=S)N(c3ccc(OC)cc3OC)C2=O)o1	1	+	x	4	114
O=C1NC(=O)C2(CCN(c3ccccc3)CC2)C(=O)N1	-3	i	x	2	90
